{"source": "PubChem BioAssay (Tox21)", "note": "Results filed as inconclusive are left out. Unmarked numbers belong to inactive results. Activity calls are given as the source filed them. Calls come from the whole dose curve; as a rule, active = well fitted cell-killing curve with a large enough effect in the repeat runs; inconclusive = weak or mixed curves, or effect the other way; inactive = flat fitted curve, though single readings scatter. % is set by controls: 0 for no effect and ±100 for the full control effect; potency is the fitted concentration of half-maximal effect."}
{"test": "cAMP Responsive Elements (CRE) small molecule antagonists, cell-based qHTS assay: qHTS cell viability counter screen (AID 2060913); note: nearly all actives have a fitted effect of over 40% in size", "conditions": "CRE-bla HEK293T viability, CellTiter-Glo luminescence, 5 h; series mostly up to 92.4 µM; viability change, negative = cytotoxic: at the top concentration", "how_it_was_run": "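HEK293T CRE-bla, 2,000 cells/well, 18 h preincubation; cpd in DMSO + NKH477 0.25 uM final, 3 h 37 C/5% CO2; LiveBLAzer 2 h RT, then CellTiter-Glo 30 min RT, luminescence.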"}
{"smiles": "O=C(OCC1CCC2OC2C1)C1CCC2OC2C1", "note": "(configuration not stated)", "Potency": "inactive"}
{"smiles": "COc1nc(N)nc2nc[nH]c12", "viability change, negative = cytotoxic": "14.2%"}
{"smiles": "Cc1nc2ccccc2n1Cc1ccc(Cl)cc1", "viability change, negative = cytotoxic": "-14.5% [at 42.5 µM]"}
{"smiles": "Nc1cc(-c2ccncc2)c[nH]c1=O", "Potency": "inactive"}
{"smiles": "O=C(NCCN1CCOCC1)c1ccc(Cl)cc1", "viability change, negative = cytotoxic": "4.15% [at 42.5 µM]"}
{"smiles": "COC(=O)[C@@H]1CC2=CC(=O)CC[C@]2(C)[C@@]23O[C@@H]2C[C@@]2(C)[C@@H](CC[C@@]24CCC(=O)O4)[C@H]13", "viability change, negative = cytotoxic": "1.48% [at 42.5 µM]"}
{"smiles": "COc1cc2[nH]c(=O)[nH]c(=O)c2cc1OC", "viability change, negative = cytotoxic": "-0.947% [at 42.5 µM]"}
{"smiles": "CCCCCCCCCCCCCCCC(=O)OC(C)C", "Potency": "inactive"}
{"smiles": "CN1CCc2cccc3c2[C@H]1Cc1ccc(O)c(O)c1-3", "Potency": "inactive"}
{"smiles": "O=C(Nc1ccc([N+](=O)[O-])cc1Cl)c1cc(Cl)ccc1O", "viability change, negative = cytotoxic": "-20.4%"}
{"smiles": "CC(C)(C)c1cc(Cc2cc(C(C)(C)C)c(O)c(C(C)(C)C)c2)cc(C(C)(C)C)c1O", "Potency": "inactive"}
{"smiles": "CC(C)C[C@H](NC(=O)CNC(=O)[C@H](Cc1ccc(O)cc1)NC(=O)[C@H](CO)NC(=O)[C@H](Cc1c[nH]c2ccccc12)NC(=O)[C@H](Cc1cnc[nH]1)NC(=O)[C@@H]1CCC(=O)N1)C(=O)N[C@@H](CCCN=C(N)N)C(=O)N1CCC[C@H]1C(=O)NCC(N)=O", "note": "(stereo in doubt)", "viability change, negative = cytotoxic": "0% [at 42.5 µM]"}
{"smiles": "NC(=S)NC(N)=S", "viability change, negative = cytotoxic": "-7.71%"}
{"smiles": "CC(C)N=C(N)/N=C(\\N)Nc1ccc(Cl)cc1", "viability change, negative = cytotoxic": "-0.0655% [at 42.5 µM]"}
{"smiles": "C/C=C/C=C/C(=O)O", "Potency": "inactive"}
{"smiles": "Nc1ccc(C(=O)NCC(=O)O)cc1", "viability change, negative = cytotoxic": "-0.157% [at 42.5 µM]"}
{"smiles": "CCCCCCCCCCCCCC[P+](CCCC)(CCCC)CCCC", "note": "(tested in a mixture with another compound)", "Potency": "2.45 µM (active)"}
